Compound activity as filed in PubChem BioAssay.
D1 ag: activates the human D1 dopamine receptor | HEK293 T-REx D1 cells, calcium flux, agonist mode | activation, % at 2 µM | 1% of 360,000 active; further: 0% is about no effect
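Tetracycline-induced HEK293 TREx D1 cells, force-coupled to calcium signalling, were dye-loaded with a no-wash calcium kit. Compound was pin-added after a 10 s baseline. Fluorescence was read kinetically at 1 cycle/s for 180 s, with calcium rises flagged as agonism.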
D1 antag: human D1 dopamine receptor antagonism; activity change, negative = inhibition, % at 10 µM; 3.2% of 360,000 active; P21728; HEK293 TREx D1 cells, calcium flux, dopamine EC80; active compounds read low; AID 504652; in the data active means activity change below about -30%; further: on the % scale 0 is the no-effect control and ±100 the full control effect
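HEK293 T-REx cells expressing inducible, force-coupled D1 receptor; no-wash Ca dye, 30–90 min RT. Cmpd → 180 s read at 1 Hz → EC80 DA → 180 s read.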
USP1 inh: blocks the human USP1/UAF1 deubiquitinase complex | recombinant USP1/UAF1, Ub-Rhodamine cleavage fluorescence | 0.23% of 390,000 active | O94782 | Potency, µM (doses to about 57.1 µM), inactives show at the highest dose activity change, negative = inhibition, hits mostly inhibitors; active means well fitted inhibition curve with a large enough effect; inconclusive means small, poorly fitted or top-dose-only effect; inactive means no such curve, though single readings can be large or run the other way; further: potency means the concentration at half of the fitted maximal effect; on the % scale 0 is the no-effect control and ±100 the full control effect; nearly all actives have a fitted effect of over 60% in size
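USP1/UAF1 complex (1 nM) preincubated 15 min at room temperature with compound, then Ub-Rho substrate (150 nM final) added. Kinetic fluorescence at 480/540 nm over 6 reads at 60 s intervals; 50 mM HEPES pH 7.8, 0.5 mM EDTA, 0.1 mg/ml BSA, 1 mM TCEP, 0.01% Tween-20.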
D1 potentiator: enhances dopamine response at the human D1 receptor; P21728; HEK293 TREx D1 cells, calcium flux, dopamine EC20 potentiation; potentiation, % at 10 µM; 0.036% of 360,000 active; AID 504651; in the data active means potentiation above about 30%; further: 0% is about no effect
TRHR PAM: allosteric enhancers of human TRH receptor. 0.66% of 360,000 active. P34981. AID 493056. TRHR cells, fluo-8 calcium fluorescence, EC20 TRH enhancement. enhancement, % at 2 µM; in the data active means enhancement above about 30%; further: 0% is about no effect
Target sequence (P34981 whole entry, looked up): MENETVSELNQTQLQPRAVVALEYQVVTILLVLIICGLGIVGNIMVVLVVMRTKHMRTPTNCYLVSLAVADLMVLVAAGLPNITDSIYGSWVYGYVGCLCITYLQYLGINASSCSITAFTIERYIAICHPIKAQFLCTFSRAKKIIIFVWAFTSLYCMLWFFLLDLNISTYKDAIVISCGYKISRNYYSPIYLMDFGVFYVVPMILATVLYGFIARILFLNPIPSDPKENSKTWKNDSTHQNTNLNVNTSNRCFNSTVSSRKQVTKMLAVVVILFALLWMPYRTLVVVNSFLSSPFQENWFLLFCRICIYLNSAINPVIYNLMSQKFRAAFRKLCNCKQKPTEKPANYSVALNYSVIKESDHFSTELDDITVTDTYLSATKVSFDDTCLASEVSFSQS
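Enhancer read-out: after compound pinning and an initial kinetic agonist-mode read, an EC20 of TRH (10 nM final) was injected and fluo-8 calcium signal (Ex 480/Em 530) followed at 1 s/cycle for 100 cycles in TRHR-expressing cells.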
TRHR ag: activates the human TRH receptor; P34981; TRHR cells, calcium flux fluo-8, FDSS agonist mode; activation, % at 2 µM; 0.18% of 360,000 active; further: 0% is about no effect
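Fluo-8-loaded TRHR cells; 10 s baseline, compound added, kinetic Ca2+ fluorescence read 1/s, agonist mode.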
Numbers without * were called inactive; ? = inconclusive; . = not tested or not shown; ! = not confirmed by another sample. Only some compounds are listed: those with a hit (about 4.4% of all), similar ones and a draw of the others. Unless noted, no stated cut-off is given here; in the data, active means activation above about 30%; inactive means the rest.

SMILES	D1 ag	D1 antag	USP1 inh	D1 potentiator	TRHR PAM	TRHR ag
c1ccc2c(c1)[nH]c1cnccc12	0	17	-25%	-2	-4	0
Cc1[nH]c2ccccc2c1CCCNC1CCCCC1	37*	-2	-4%	-3	-3	2
COc1ccc(NC(C)=O)cc1NC(=O)c1cccn(Cc2ccccc2)c1=O	-1	22	0%	-2	0	0
Cc1ccc(C)c(CN2C(=O)c3ccccc3Sc3ccc(C(=O)N4CCC5(CC4)OCCO5)cc32)c1	1	39	-14%	0	12	0
CCCCc1nn2c(=O)cc(COC(=O)Cc3ccccc3)nc2s1	2	7	-5%	-5	4	0
CN(CCOc1ccc(C=C2C(=O)NC(=O)NC2=O)cc1)c1ccccn1	6	25	-14%	-3	6	0
CCn1c(O)c(/C=N/NC(=O)c2ccncc2)c(=O)[nH]c1=S	3	-31*	-23%	0	10	0
O=c1[nH]c(O)c(N=Nc2ccc3c(c2)OCCO3)c(=O)[nH]1	1	38	?	-1	-2	1
Cc1nnc(NC(=O)c2cccn(Cc3cccc([N+](=O)[O-])c3)c2=O)s1	-1	.	-11%	1	4	0
Cn1cc(C(=O)N2CCCCC2)c2ccccc21	2	-30*	1%	-3	2	1
CN(C)CCCNCC(=O)Nc1ccc(Cl)cc1C(=O)c1ccccc1	2	-1	-1%	2	-4	-1
Cc1ccc(-n2c(/C=C/c3ccc(Br)s3)nc3ccccc3c2=O)cc1C	3	38	16%	-2	-19	1
O=C1Nc2ccccc2/C1=C/c1cnc[nH]1	1	-8	-10%	-4	8	-1
CN1/C(=C\C=C2C(=O)NC(=S)NC2=O)C(C)(C)c2ccccc21	484*	-1	?	5	6	175*
Cc1ccc(NC(=O)CN2C(=O)CN=C(c3ccccc3)c3ccccc32)cc1Cl	4	-1	-18%	-4	-2	0
O=c1c2ccccc2nc(/C=C\c2ccccc2F)n1-c1ccc(O)cc1	-2	-6	3%	-1	2	0
Clc1ccc2c(c1)C(c1ccccc1Cl)=NCc1nnc(N3CCN(CCSc4ccccc4)CC3)n1-2	7	-1	-10%	2	-9	-1
CS(=O)(=O)N1CCCC(C(=O)N2CCC3(CC2)OCCO3)C1 (stereo unspecified)	1	-34*	-9%	-1	10	0
O=c1[nH]c(=S)n(-c2ccccc2)c(O)c1C=NCc1ccccn1	3	-44*	-5%	-1	-4	-2
COCCCn1c(N)c(C(=O)OC(C)COC)c2nc3ccccc3nc21 (stereo unspecified)	0	-32*	-11%	-4	-1	-2
Cn1ncnc2c(=O)n(C)c(=O)nc1-2	7	10	0.032µM*	5	6	-1
Cc1nnc(NC(=O)c2cccn(Cc3cccc(Cl)c3)c2=O)s1	1	26	-31%	2	5	0
COc1cc2c(cc1O)C[C@H]1c3c(cc(O)c(OC)c3-2)CCN1C	.	.	-19%	.	-1	0
CC(C)NC(C)C(=O)c1ccc2ccccc2c1 (stereo unspecified)	1	-34*	-14%	-4	37*	1
CCc1ccc(OCC(=O)N2CCN(CCc3ccncc3)CC2)cc1	10	-9	2%	0	4	-2
SMILES	D1 ag	D1 antag	USP1 inh	D1 potentiator	TRHR PAM	TRHR ag
CC(=O)c1ccc(N2CCN(S(=O)(=O)c3cc(-c4onc(C)c4C)ccc3C)CC2)cc1	2	3	?	-5	0	0
CCOc1ccccc1CNCCc1ccc2c(c1)OCO2	12	19	6%	-8	1	0
CCCC12CN3CC(C)(CN(C1)C3c1ccccn1)C2=O (stereo unspecified)	1	-1	-1%	3	6	1
Cc1cccc(-n2c(/C=C/c3ccccc3O)nc3ccccc3c2=O)c1	8	-7	-6%	-2	3	3
CN1C(=O)C(=Cc2ccc(N3CCOCC3)o2)C(=O)N(C)C1=O	45*	15	?	-2	14	0
O=C(Nc1ccc2c(c1)OCO2)c1cccn(Cc2ccc(F)cc2)c1=O	0	.	?	0	-2	0
COc1ccc2c(c1)/C(=C/c1cnc[nH]1)C(=O)N2	1	-34*	-30%	-2	16	0
Cc1cc(C)cc(-n2c(/C=C/c3cccc(F)c3)nc3ccccc3c2=O)c1	-3	6	-23%	0	-2	-1
COc1ccc(C[C@@H]2c3cc(O)c(OC)cc3CCN2C)cc1O	0	-88*	-27%	-11	-7	0
COc1cc(/C=C/c2nc3ccccc3c(=O)n2-c2ccccc2O)ccc1O	49*	4	?	-5	10	36*
COCCCNC(=O)c1c(NC(=O)c2ccccc2Cl)n(Cc2ccccc2)c2nc3ccccc3nc12	40*	2	-4%	-3	-6	9
Cc1ccc(N2C(=O)NC(=O)/C(=C\c3cn(CC(=O)O)c4ccccc34)C2=O)cc1	-3	-7	-16%	2	-2	0
CCC(C)OC(=O)c1c(N)n(Cc2cccs2)c2nc3ccccc3nc12 (stereo unspecified)	2	1	-18%	-3	1	0
O=C(O)Cn1cc(/C=C2\C(=O)NC(=O)N(c3ccc(Br)cc3)C2=O)c2ccccc21	4	-31*	?	-5	-12	1
CN1C(=O)NC(=O)/C(=C/c2ccc([N+](=O)[O-])s2)C1=O	7	3	25µM*	-1	-1	0
Cc1cccc2sc(NC(=O)c3cccn(Cc4ccccc4)c3=O)nc12	4	.	-22%	2	-6	1
CCSc1nnc(NC(=O)c2cccn(Cc3ccc(Cl)cc3)c2=O)s1	0	-35*	-17%	-1	-5	0
COc1cccc(/C=C/c2nc3ccccc3c(=O)n2-c2ccc(Cl)cc2)c1OC	-2	7	-16%	0	0	0
CC1(C)CN=C(Nc2ccc(F)c(F)c2)S1	20	-8	-14%	.	-3	10
